The list is not random: actives were taken first. Their share in the collection is about 3.4%.
GPR151 ag – activators of human GPR151, primary screen, cell-based, PathHunter beta-arrestin, luminescence | hit rate 1% among 650,000 | activation, % at 11.2 µM | G-protein coupled receptor 151 (Homo sapiens), Q8TDV0 | PathHunter beta-arrestin GPR151 cells; in the data active = activation above about 4.9%;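 note: 0% = median of compound wells and 100% = cells with positive control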
FBW7 activator – FBW7 E3 ligase activators, primary screen, biochemical, AlphaScreen, human. F-box/WD repeat-containing protein 7 (Homo sapiens), Q969H0. AlphaScreen FBW7–phospho-cyclin E peptide binding, activator screen. normalized activity (activation), % at 26.1 µM. hit rate 0.13% among 650,000. AID 1259310, 2017; in the data active = normalized activity above about 1.9%;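 note: purified mutant Fbw7 with reduced substrate affinity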
TEAD-YAP inh – TEAD-YAP interaction inhibition, primary screen, TEAD-YAP interaction inhibitor project, luminescence, HEK-TIYL cells. AID 1259422, 2018. hit rate 1.4% among 640,000. TEAD-Gal4/YAP UAS-luciferase luminescence. inhibition, % at 9.12 µM; in the data active = inhibition above about 32%;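 note: 0% = median of test compound wells and 100% = reference inhibitor wells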
MITF inh – MITF inhibitors, primary screen, biochemical, AlphaScreen, human; Microphthalmia-associated transcription factor (Homo sapiens), O75030; AlphaScreen MITF homodimerization, bead proximity signal; inhibition, % at 2.6 µM; hit rate 0.91% among 650,000; in the data active = inhibition above about 50%;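 note: 0% = vehicle wells with protein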
Target sequence (O75030 whole entry, looked up): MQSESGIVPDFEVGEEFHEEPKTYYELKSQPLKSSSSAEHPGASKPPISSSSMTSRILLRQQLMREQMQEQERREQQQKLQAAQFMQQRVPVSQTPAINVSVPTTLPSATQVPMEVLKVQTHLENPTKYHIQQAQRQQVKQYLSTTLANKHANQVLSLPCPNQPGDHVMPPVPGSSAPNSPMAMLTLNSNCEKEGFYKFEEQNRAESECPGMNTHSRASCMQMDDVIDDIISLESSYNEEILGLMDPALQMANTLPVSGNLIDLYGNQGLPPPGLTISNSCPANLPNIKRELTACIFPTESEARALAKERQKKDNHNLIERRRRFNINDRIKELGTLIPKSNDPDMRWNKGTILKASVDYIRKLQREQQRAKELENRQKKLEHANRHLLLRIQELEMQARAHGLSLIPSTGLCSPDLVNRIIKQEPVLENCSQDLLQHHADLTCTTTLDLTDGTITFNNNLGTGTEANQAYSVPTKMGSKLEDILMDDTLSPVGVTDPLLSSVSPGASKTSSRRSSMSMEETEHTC
Active calls of the source: *.

SMILES	GPR151 ag	FBW7 activator	TEAD-YAP inh	MITF inh
O=C(Nc1cccc(C(=O)NC2CC2)c1)C(=O)Nc1ccc2c(c1)OCCO2	1	0	66*	6
CC1CCC(N2CC(=O)N(CCc3ccccc3)C(c3ccc(F)cc3)C2=O)CC1 (stereo not drawn)	-1	0	-16	-1
O=C(CSc1nc2ccccc2[nH]1)NNC(=S)Nc1ccccc1	2	0	-5	9
O=C(Nc1c2c(nn1-c1ccc(F)cc1)CSC2)C1CC1	1	0	-13	23
Cc1nn(C)c(C)c1-c1nc(Nc2ccc(N3CCOCC3)cc2)c2ncn(Cc3ccc(C(F)(F)F)cc3)c2n1	0	0	16	2
COCCCNC(=O)/C(C#N)=C/c1cn(Cc2ccc(F)cc2)c2ccccc12	2	2	44*	12
c1ccc(Nc2ncnc3nc(Nc4ccc(N5CCOCC5)cc4)[nH]c23)cc1	1	0	-6	-12
NC(=O)c1ccccc1NC(=O)Cc1cccs1	0	0	3	2
COc1ccc(C)cc1-n1c(C)cc(/C=C2/C(=N)N3C=CSC3=NC2=O)c1C	-1	1	51*	15
COCCNC(=O)c1ccc2cncc(-c3ccsc3)c2n1	0	0	78*	14
CCOc1ccc(S(=O)(=O)Nc2cc(OC)ccc2OC)cc1	-2	1	63*	14
O=C(Nc1ccc(Oc2ccccc2)cc1)c1ccc(F)c(S(=O)(=O)NC2CCCC2)c1	0	0	65*	0
Cc1cc(Nc2cc3ccccc3cc2O)n2ncnc2n1	-1	0	65*	-3
CC(=O)N(C)c1ccc(NC(=O)C(C)Oc2ccccc2)cc1 (stereo not drawn)	-1	0	9	10
CC(C)n1c(Nc2ccc(-n3ccnc3)cc2)nc2c(Nc3ccccc3)ncnc21	-6	0	49*	1
CCCSc1nnc2c(n1)OC(c1cccnc1)Nc1ccccc1-2 (stereo not drawn)	-1	0	-51	6
COc1ccccc1N1CCN(Cc2cc(COC(C)C)c3cccnc3c2O)CC1	1	-1	35*	82*
C=CCOc1cccc(/C=C2\C(=O)N(CCc3ccc(OC)c(OC)c3)C(C)=C2C(=O)OC)c1	0	0	-13	61*
COc1cccc(/C=N/NC(=O)c2cncc(Br)c2)c1O	-5	0	80*	90*
CCNc1nc(NCCc2ccc(OC)cc2)c2ncn(C(C)C)c2n1	-1	0	-4	-4
Cc1ccccc1OCC(=O)Nc1ccccn1	-6	0	42*	1
O=C(Nc1ccc(O)cc1)c1c(O)c2c([nH]c1=O)CCCC2	2	0	68*	4
O=C(Nc1ccc(Cl)cc1)c1cc2nc(-c3ccccc3)cc(-c3ccccc3)n2n1	-1	0	7	6
CC(=O)NC1=NN(C(C)=O)C(C)(c2ccc3ccccc3c2)S1 (stereo not drawn)	0	0	4	1
Oc1c(C(Nc2cccnc2)c2ccsc2)ccc2cccnc12 (stereo not drawn)	1	0	50*	18
SMILES	GPR151 ag	FBW7 activator	TEAD-YAP inh	MITF inh
CCN(CC)c1cc(-c2ccccn2)nc(-c2ccccc2)n1	-2	0	6	-9
CSc1ccccc1C(=O)NCc1ccc2c(c1)OCO2	0	0	-1	3
COc1cc(Cl)c(C)cc1NC(=O)COC(=O)C(CC(C)C)NC(N)=O (stereo not drawn)	0	0	-4	-16
Cc1nc2ncnn2c(NCc2ccc(F)cc2)c1C	5	1	45*	17
CCCNc1nc(Nc2ccc3ncccc3c2)nc2c1ncn2-c1ccsc1	1	0	48*	-1
Cc1cnc(CNC(=O)c2ccc3cncc(-c4ccccc4)c3n2)cn1	0	0	63*	-4
Cc1ccc(OCC(=O)Nc2ccccn2)c(C)c1	-6	0	96*	-1
Cc1ccc(C2=NNC(c3ccc(O)cc3O)S2)cc1 (stereo not drawn)	-1	1	80*	10
CCN(CC)CCCNc1nc2cc(OC)c(OC)cc2c2nc(-c3ccccc3)nn12	1	0	32*	17
C/C(=N\NC(=O)c1ccccc1O)c1cccs1	-1	0	38*	7
O=C(Cc1ccc(Br)cc1)OCC(=O)c1ccc(F)cc1	1	0	-4	-14
CN(CC(=O)Nc1ccc(F)cc1)C(=O)CCl	-3	0	42*	16
O=C(/C=C/c1ccccc1[N+](=O)[O-])N1CCc2ccccc21	-1	0	44*	-2
CC(C)(C)c1ccc(C(=O)NCCOc2ccccc2Cl)cc1	2	0	66*	13
Cc1ccc(CNC(=O)C(=O)NCC(C)O)cc1 (stereo not drawn)	0	0	-16	-13
COc1ccc(C(=O)c2ccc(Cl)c([N+](=O)[O-])c2)cc1	0	0	62*	5
O=C(Nc1ccc(Oc2ccccc2)cc1)c1ccc(F)c(S(=O)(=O)NC2CCCCC2)c1	-2	0	58*	11
OC1(c2cccnc2)CCN(Cc2cccc(F)c2)CC1	0	0	5	7
Oc1c(C(Nc2nccs2)c2ccc(F)cc2)ccc2cccnc12 (stereo not drawn)	-1	-2	43*	22
CCOc1ccc(/C=C(/C#N)C(=O)Nc2ccc(O)cc2)cc1OC	0	0	-3	-5
CCOc1ccc(/C=N/NC(=O)c2ccc(F)cc2)cc1	-2	0	-34	13
O=C(NC1CC1)c1csc(Nc2cccnc2)n1	1	0	7	8
Oc1c(C(Nc2ccc(F)cc2)c2ccncc2)ccc2cccnc12 (stereo not drawn)	-1	-2	-3	61*
CC(=O)c1ccc(NC(=O)COc2ccc(Br)cc2Cl)cc1	3	0	-29	-6
CCCCOC(=O)c1ccc(NC(=O)CCCC)cc1	1	0	-4	1
SMILES	GPR151 ag	FBW7 activator	TEAD-YAP inh	MITF inh
COc1ccc(C(=O)NC2CCSC2=O)cc1[N+](=O)[O-] (stereo not drawn)	-1	2.0*	-6	21
CCOC(=O)c1cnc(SCC(=O)Nc2ccc(OC(F)(F)F)cc2)nc1N	1	0	4	-10
O=C1CC(NCc2ccc3c(c2)OCO3)C(=O)N1c1ccc(Cl)cc1 (stereo not drawn)	-1	1	-1	12
CCC1CCCCN1Cn1ncn(C)c1=S (stereo not drawn)	0	0	9	6
Cc1ccc2ncc(C(=O)Nc3ccc(Br)cc3C)c(=O)n2c1	-2	0	-1	-2
Cc1c(C(=O)O)sc2[nH]c(=O)n(-c3ccc(Cl)cc3)c(=O)c12	1	0	1	3
COc1ccc(C2C(C(=O)Nc3nc4ccccc4s3)CCC(=O)N2c2ccc(OC)cc2)cc1 (stereo not drawn)	2	0	4	33
Oc1c(CN2CCCCC2)cc(COCc2ccccc2)c2cccnc12	0	-1	74*	98*
COc1ccc(CNC(=O)N2CCC(c3nnc(C4CC4)o3)CC2)cc1	-1	1	1	6
CC1=C(C(=O)OC(C)C)C(c2ccc(Cl)cc2)n2c(s/c(=C\c3ccc4c(c3)OCO4)c2=O)=N1 (stereo not drawn)	-1	0	1	-13
